According to the supplement of paper PMC13380429:

Tested on: Vero E6 infected with SARS-CoV-2
Assay: inhibition of SARS-CoV-2 cytopathic effect; higher = more antiviral protection, active = above 15
Details: 48 h

Measured: inhibition of SARS-CoV-2 cytopathic effect

CC[C@H](CC[C@@H](C)[C@H]1CC[C@H]2[C@@H]3CC=C4C[C@@H](O)CC[C@]4(C)[C@H]3CC[C@]12C)C(C)C [beta-Sitosterol]
inactive: 1 nM 0.66% | 8.33 nM 2.31% | 100 nM 1.23% | 833.33 nM -2.15% | 10000 nM -1.08%

C=CC(=O)Nc1ccc2ncnc(Nc3ccc(OCc4cccc(F)c4)c(Cl)c3)c2c1
inactive: 1 nM -1.9% | 8.33 nM 1.55% | 100 nM -0.97% | 833.33 nM -0.61% | 10000 nM -3.89%

c1ccc(-c2ccc(CNc3nc(-c4ccccn4)nnc3-c3ccccc3)cc2)cc1
inactive: 1 nM 1.58% | 8.33 nM 0.74% | 100 nM -1.15% | 833.33 nM -4.89% | 10000 nM -14.7%

O=C(O)c1cc(=O)c2c(OCC(O)COc3cccc4oc(C(=O)O)cc(=O)c34)cccc2o1 [cromoglicic-acid]
inactive: 1 nM -0.6% | 8.33 nM -0.04% | 100 nM -1.5% | 833.33 nM 0.49% | 10000 nM -0.11%

NS(=O)(=O)c1cc2c(cc1Cl)N=CNS2(=O)=O [chlorothiazide]
inactive: 1 nM 0.29% | 8.33 nM 0% | 100 nM -0.95% | 833.33 nM -0.05% | 10000 nM -0.76%

CCC[C@H](NC(=O)/C(C#N)=C/c1cccc(Br)n1)c1ccccc1
inactive: 1 nM 1.89% | 8.33 nM 1.78% | 100 nM -0.09% | 833.33 nM 4.12% | 10000 nM -5.9%

Fc1ccc(-c2cncc(CN3CCN(c4cccc5c4OCCO5)CC3)c2)cc1 [adoprazine]
inactive: 1 nM -1.19% | 8.33 nM -1.15% | 100 nM 2.28% | 833.33 nM 1.56% | 10000 nM 0.22%

CC(C)(N)C(=O)N[C@H](COCc1ccccc1)C(=O)N1CCC2(CC1)CN(S(C)(=O)=O)c1ccccc12 [ibutamoren]
inactive: 1 nM 1.85% | 8.33 nM 2.84% | 100 nM 0.93% | 833.33 nM 4.99% | 10000 nM 2.99%

O=C(O)[C@H](O)c1ccccc1 [mandelic-acid]
inactive: 1 nM -0.12% | 8.33 nM 3.41% | 100 nM 3.65% | 833.33 nM 2.65% | 10000 nM -2.37%

COc1ccc2cccc(N3CCN(CCNC(=O)c4ccc(F)cc4)CC3)c2c1
inactive: 1 nM -1.86% | 8.33 nM -0.57% | 100 nM 0.77% | 833.33 nM 0.7% | 10000 nM -3.37%

CNC1CC(c2ccc(Cl)c(Cl)c2)c2ccccc21 (stereo not given) [indatraline]
inactive: 1 nM -0.39% | 8.33 nM 0.4% | 100 nM 0.7% | 833.33 nM -3.42% | 10000 nM -10.8%

CCC[C@H](N[C@@H](C)C(=O)N1[C@H](C(=O)O)C[C@@H]2CCCC[C@@H]21)C(=O)OCC [perindopril]
inactive: 1 nM -0.73% | 8.33 nM 1.32% | 100 nM -0.77% | 833.33 nM 0.99% | 10000 nM 0.19%

CC(=O)[C@H]1CC[C@H]2[C@@H]3CC=C4C[C@@H](OC(=O)CCC(=O)O)CC[C@]4(C)[C@H]3CC[C@]12C [pregnenolone-succinate]
inactive: 1 nM 5.34% | 8.33 nM 3.1% | 100 nM 3.45% | 833.33 nM 5.79% | 10000 nM 5.05%

N[C@@H](Cn1ccc(=O)n(Cc2ccccc2C(=O)O)c1=O)C(=O)O
inactive: 1 nM 1.86% | 8.33 nM 3.68% | 100 nM -0.19% | 833.33 nM 1.26% | 10000 nM -0.16%

NS(=O)(=O)c1cccc2c1c([N+](=O)[O-])cc1nc(O)c(O)nc12
inactive: 1 nM 2.79% | 8.33 nM 2.79% | 100 nM 2.47% | 833.33 nM 1.7% | 10000 nM -1.01%

O=C1CCC(N2C(=O)c3ccccc3C2=O)C(=O)N1 (stereo not given) [thalidomide]
inactive: 1 nM 5.17% | 8.33 nM -1.38% | 100 nM -2.47% | 833.33 nM -1.68% | 10000 nM -4.45%

CC1(C)CCC(C)(C)c2cc(NC(=O)c3ccc(C(=O)O)cc3)ccc21 [tamibarotene]
inactive: 1 nM 4.56% | 8.33 nM 1.67% | 100 nM 1.5% | 833.33 nM 0.87% | 10000 nM 0.68%

COc1ccccc1OCCNCC(O)COc1cccc2[nH]c3ccccc3c12 (stereo not given) [carvedilol]
inactive: 1 nM 2.73% | 8.33 nM 3.88% | 100 nM 0.32% | 833.33 nM -1.02% | 10000 nM -1.85%

Cc1c[nH]c2ncnc(N3CCC(CN)(C(=O)Nc4cccc(OC(=O)N(C)C)c4)CC3)c12
inactive: 1 nM -0.02% | 8.33 nM -1.69% | 100 nM 4.07% | 833.33 nM -0.25% | 10000 nM 5.79%
